In PubChem BioAssay (Tox21):
Inconclusive results are not listed. Calls of active or inactive are those of the source. Calls follow the shape of the dose curve; as a rule, active = well fitted activation curve with a large enough effect in the signal ratio in the repeat runs (not every such curve was filed as active); inconclusive = weak or mixed curves, or effect the other way; inactive = flat fitted curve, though single readings scatter; the % refers to the signal ratio.

The compounds below were run against Bile acid receptor (Homo sapiens) (UniProt Q96RI1) (assay: qHTS assay to identify small molecule agonists of the farnesoid-X-receptor (FXR) signaling pathway (AID 743220)). Details: HEK293T FXR-UAS-bla, beta-lactamase FRET ratio, 16 h; series mostly up to 62.6 µM.
Sequence of Bile acid receptor (Homo sapiens) (Q96RI1 whole entry, looked up): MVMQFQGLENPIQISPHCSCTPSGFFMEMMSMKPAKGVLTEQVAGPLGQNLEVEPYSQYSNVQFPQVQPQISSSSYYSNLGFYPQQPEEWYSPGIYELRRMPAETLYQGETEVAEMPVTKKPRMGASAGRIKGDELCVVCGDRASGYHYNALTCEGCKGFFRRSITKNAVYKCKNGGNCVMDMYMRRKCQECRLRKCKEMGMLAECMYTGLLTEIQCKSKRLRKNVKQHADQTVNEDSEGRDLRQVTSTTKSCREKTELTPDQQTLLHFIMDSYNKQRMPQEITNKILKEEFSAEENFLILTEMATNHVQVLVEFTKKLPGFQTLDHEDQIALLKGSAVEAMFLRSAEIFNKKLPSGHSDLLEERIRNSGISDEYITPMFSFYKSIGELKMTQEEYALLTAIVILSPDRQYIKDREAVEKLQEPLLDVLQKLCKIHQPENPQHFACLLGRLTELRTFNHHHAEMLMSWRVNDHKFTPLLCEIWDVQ
Excerpt: National Center for Advancing Translational Sciences [NCATS]
NIH Chemical Genomics Center [NCGC]
U.S. Environmental Protection Agency [EPA]
National Institutes of Environmental Health Sciences [NIEHS]
National Toxicology Program [NTP]
U.S. Food and Drug Administration [FDA]
The farnesoid-X-receptor (FXR), a nuclear hormone receptor, is highly expressed in liver, intestine, kidney and adrenal cortex. Natural ligands of FXR are the bile acids (Cholic acid, Chenodeoxy cholic acid etc). FXR is an important regulator of diverse metabolic pathways, including the bile acid homeostasis, lipid and glucose metabolisms. FXR regulates the expression of target genes by binding either as a monomer or as a heterodimer with the retinoid X receptor (RXR). Numerous studies have reported that FXR exerts protective function during cholestasis, diabetes, liver regeneration, and cancer. To identify compounds that activate FXR signaling, GeneBLAzer FXR-UAS-bla HEK 293T cell line (Invitrogen, Carlsbad, CA) containing a beta-lactamase reporter gene under the control of a UAS response element was used to screen the Tox21 10K compound library.
Tox21 Assay Protocol Summary:
FXR-bla cells were dispensed at 5000 cells/5uL/well in 1536-well black wall/clear bottom plates using a Multidrop Combi (Thermo Fisher Scientific, Waltham, MA) dispenser. After the assay plates were incubated at 37C and 5% CO2 for 5 h, 23 nL of compounds dissolved in DMSO, positive controls or DMSO only was transferred to the assay plate by a Pintool station (Kalypsys, San Diego, CA). The assay plates were incubated at 37C for 16 h. After 1 uL of LiveBLAzerTM B/G FRET substrate was added using a Bioraptr Flying Reagent Dispenser (FRD) workstation (Beckman Coulter, Indianapolis, IN), the plates were incubated at room temperature for 2 h, and fluorescence intensity was measured by an Envision plate reader (PerkinElmer, Shelton, CT).

SMILES	outcome
O=S(=O)(Cl)c1ccccc1	inactive
CCOP(=S)(OCC)Oc1nc(Cl)c(Cl)cc1Cl	inactive
CC1(C)CCC(Cc2ccc(Cl)cc2)C1(O)Cn1cncn1 (stereo not given)	inactive
CCOc1nc(F)cc2nc(S(=O)(=O)Nc3c(Cl)cccc3Cl)nn12	inactive
CCCCCCCCCCOC(=O)c1ccccc1C(=O)OCCCCCCCCCC	inactive
C=CCC1([C@H](C)CCC)C(=O)NC(=O)NC1=O	inactive
NNC(=O)c1cccnc1	inactive
CCCCC(CC)COP(=O)(Oc1ccccc1)Oc1ccccc1 (stereo not given)	inactive
CN(N=O)c1ccc([N+](=O)[O-])cc1	inactive
O=C(C(Cl)(Cl)Cl)C(Cl)(Cl)Cl	inactive
ClP(Cl)(Cl)(Cl)Cl	inactive
Sc1ccccc1Cl	inactive
CC1Sc2c(C(=O)O)c(=O)c3cc(F)c(N4CCNCC4)cc3n21 (stereo not given)	inactive
C=CC(=O)OCCCCO	inactive
CC(C)=CCOc1c2occc2cc2ccc(=O)oc12	inactive
Clc1ccc(C2(Cn3cncn3)CC(Br)CO2)c(Cl)c1 (stereo not given)	inactive
CCO[C@H]1O[C@@H]2OC3(C)CC[C@H]4[C@H](C)CC[C@@H]([C@H]1C)[C@@]24OO3	inactive
OC(c1ccc(Cl)cc1)(c1ccc(Cl)cc1)c1cccnc1	inactive
CCCCNP(N)(N)=S	inactive
CCOP(=S)(OCC)Oc1cc(Cl)c(Br)cc1Cl	inactive

SMILES	outcome
C=CC(=O)OC	inactive
CC(Cl)Cl	inactive
CCCC(Cn1cncn1)c1ccc(Cl)cc1Cl (stereo not given)	inactive
COCC(C)N(C(=O)CCl)c1c(C)csc1C (stereo not given)	inactive
COP(=S)(OC)Oc1cc(Cl)c(I)cc1Cl	inactive
COc1cc(CC(C)N)cc2c1OCO2 (stereo not given)	inactive
CCCN(CC1CC1)c1c([N+](=O)[O-])cc(C(F)(F)F)cc1[N+](=O)[O-]	inactive
C(=NC1CCCCC1)=NC1CCCCC1	inactive
CCC(Br)(CC)C(=O)NC(N)=O	inactive
Cl/C=C\C[N+]12CN3CN(CN(C3)C1)C2	inactive
O=C1NCN(c2ccccc2)C12CCN(CCCOc1ccc(F)cc1)CC2	inactive
CO/N=C(/C(=O)OC)c1ccccc1COc1ccccc1C	inactive
CC(Cl)C(C)Cl (stereo not given)	inactive
O=S1(=O)OC(c2cc(Br)c(O)c(Br)c2)(c2cc(Br)c(O)c(Br)c2)c2ccccc21	inactive
O=[N+]([O-])C(Br)(CO)CO	inactive
C=CCN1CC[C@]23c4c5ccc(O)c4O[C@H]2C(=O)CC[C@@]3(O)[C@H]1C5	inactive
CC1C(=O)C[C@]2(C(C)C)C[C@H]12 (stereo not given in full)	inactive
O=C(N[C@H](c1ccccc1)[C@@H]1CN2CCC1CC2)c1c(Cl)ccc(C(F)(F)F)c1Cl	inactive
CCCCN=C=O	inactive
COC(N)=O	inactive
